Measured values from the supplement of paper PMC11732987, “Enantioselective OTUD7B fragment discovery through chemoproteomics screening and high-throughput optimisation” (Communications Chemistry, 2025).

Columns and labels:
Experiment in all cases: log2 ratio of Biotin-Ahx-Ub-VS probe labelling (fragment/DMSO); higher = less target engagement (more negative = stronger competition), active = hit call of the paper (q ≤ 0.05, log2 ratio ≤ -1)
Conditions in all cases: compound concentration: 200 uM; treatment time: 3 h
[1] = biological target: USP34 (UniProt Q70CQ2)
Procedure, shortened: (§1)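 Labelled DUBs from HEK293T lysate were NeutrAvidin-enriched, digested with LysC and trypsin, and run by diaPASEF LC-MS/MS. Before that, each 495 µg sample in Tris/CHAPS/IGEPAL buffer with protease inhibitors was treated in triplicate with fragment at 200 µM or vehicle for 3 h, then with Biotin-Ahx-Ub-VS at 0.5 µM final for 1 h. Values are average log2 ratios of fragment over vehicle by unpaired t-test, based on global-median-normalised Spectronaut label-free quantities from proteins with ≥2 unique peptides.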

[2] = biological target: T1, USP36 (UniProt Q9P275)
T1 sequence (whole entry): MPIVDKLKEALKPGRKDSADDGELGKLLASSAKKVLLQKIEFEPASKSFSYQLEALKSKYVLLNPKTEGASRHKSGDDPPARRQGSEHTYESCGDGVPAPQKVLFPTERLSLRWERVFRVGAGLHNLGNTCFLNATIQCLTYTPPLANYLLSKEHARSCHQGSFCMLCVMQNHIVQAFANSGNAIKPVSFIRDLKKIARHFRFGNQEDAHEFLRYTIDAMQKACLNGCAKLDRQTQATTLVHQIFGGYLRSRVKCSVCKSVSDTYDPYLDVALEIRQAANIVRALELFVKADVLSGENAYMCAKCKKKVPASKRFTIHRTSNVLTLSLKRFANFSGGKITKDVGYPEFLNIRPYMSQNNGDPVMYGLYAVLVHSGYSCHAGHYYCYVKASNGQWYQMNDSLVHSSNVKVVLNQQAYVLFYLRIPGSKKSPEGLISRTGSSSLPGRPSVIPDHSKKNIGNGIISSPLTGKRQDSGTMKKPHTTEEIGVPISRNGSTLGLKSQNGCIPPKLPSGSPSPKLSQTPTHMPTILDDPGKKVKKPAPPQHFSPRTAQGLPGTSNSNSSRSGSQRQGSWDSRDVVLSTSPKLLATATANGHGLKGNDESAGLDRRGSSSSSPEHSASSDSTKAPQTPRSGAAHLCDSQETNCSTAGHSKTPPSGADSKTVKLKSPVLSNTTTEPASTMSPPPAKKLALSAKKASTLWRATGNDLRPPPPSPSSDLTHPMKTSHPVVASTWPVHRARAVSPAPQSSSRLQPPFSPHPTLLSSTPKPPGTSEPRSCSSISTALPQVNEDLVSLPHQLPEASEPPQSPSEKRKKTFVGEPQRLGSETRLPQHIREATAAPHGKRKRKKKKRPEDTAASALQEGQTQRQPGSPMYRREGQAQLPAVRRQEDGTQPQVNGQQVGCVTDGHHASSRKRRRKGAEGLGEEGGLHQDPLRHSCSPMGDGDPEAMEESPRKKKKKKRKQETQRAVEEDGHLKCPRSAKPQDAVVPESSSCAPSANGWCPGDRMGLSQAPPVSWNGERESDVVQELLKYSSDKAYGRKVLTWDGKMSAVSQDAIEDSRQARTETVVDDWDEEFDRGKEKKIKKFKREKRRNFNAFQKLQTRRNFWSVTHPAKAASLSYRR
Procedure, shortened: as §1

[3] = biological target: T2, USP38 (UniProt Q8NB14)
T2 sequence (whole entry): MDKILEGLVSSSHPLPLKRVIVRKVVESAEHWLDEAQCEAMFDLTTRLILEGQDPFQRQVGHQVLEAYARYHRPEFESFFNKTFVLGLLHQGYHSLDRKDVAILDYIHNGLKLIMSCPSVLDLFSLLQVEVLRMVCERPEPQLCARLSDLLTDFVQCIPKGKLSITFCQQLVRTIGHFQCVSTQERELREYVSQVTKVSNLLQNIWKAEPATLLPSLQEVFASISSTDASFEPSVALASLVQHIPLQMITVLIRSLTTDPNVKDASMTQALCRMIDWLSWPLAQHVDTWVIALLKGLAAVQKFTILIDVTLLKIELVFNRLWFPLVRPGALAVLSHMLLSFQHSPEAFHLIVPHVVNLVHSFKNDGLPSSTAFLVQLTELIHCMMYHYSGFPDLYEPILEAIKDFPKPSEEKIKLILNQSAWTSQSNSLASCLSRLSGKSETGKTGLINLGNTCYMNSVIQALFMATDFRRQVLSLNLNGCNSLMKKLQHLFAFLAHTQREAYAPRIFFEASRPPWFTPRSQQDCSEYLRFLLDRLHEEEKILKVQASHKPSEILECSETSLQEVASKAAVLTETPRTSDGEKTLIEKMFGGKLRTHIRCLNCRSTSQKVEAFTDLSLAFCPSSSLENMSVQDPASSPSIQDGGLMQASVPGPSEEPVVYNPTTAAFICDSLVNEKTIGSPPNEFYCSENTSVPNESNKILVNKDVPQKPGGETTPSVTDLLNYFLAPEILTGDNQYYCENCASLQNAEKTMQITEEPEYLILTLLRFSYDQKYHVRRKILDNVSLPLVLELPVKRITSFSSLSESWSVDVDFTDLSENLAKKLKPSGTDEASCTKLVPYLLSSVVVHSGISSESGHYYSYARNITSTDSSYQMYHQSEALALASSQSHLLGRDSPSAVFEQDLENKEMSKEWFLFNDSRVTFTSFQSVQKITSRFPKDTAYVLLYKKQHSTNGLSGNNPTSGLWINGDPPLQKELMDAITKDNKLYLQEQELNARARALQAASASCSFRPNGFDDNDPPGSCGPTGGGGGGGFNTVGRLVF
Procedure, shortened: as §1

[4] = biological target: T3, USP39 (UniProt Q53GS9)
T3 sequence (whole entry): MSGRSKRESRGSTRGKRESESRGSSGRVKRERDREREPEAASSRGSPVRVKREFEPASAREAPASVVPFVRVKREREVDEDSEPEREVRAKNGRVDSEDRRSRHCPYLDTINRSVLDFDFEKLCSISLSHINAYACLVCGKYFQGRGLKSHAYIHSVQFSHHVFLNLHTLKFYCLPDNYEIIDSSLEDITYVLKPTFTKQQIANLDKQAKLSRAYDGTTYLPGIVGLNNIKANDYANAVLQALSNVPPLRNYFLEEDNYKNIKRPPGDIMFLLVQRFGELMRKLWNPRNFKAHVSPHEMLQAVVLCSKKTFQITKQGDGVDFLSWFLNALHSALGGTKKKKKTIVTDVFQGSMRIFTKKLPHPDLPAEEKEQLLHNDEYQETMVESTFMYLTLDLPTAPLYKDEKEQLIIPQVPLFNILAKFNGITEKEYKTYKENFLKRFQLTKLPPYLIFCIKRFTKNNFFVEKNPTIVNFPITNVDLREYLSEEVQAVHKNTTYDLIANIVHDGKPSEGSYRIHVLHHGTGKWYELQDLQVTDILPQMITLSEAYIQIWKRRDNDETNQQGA
Procedure, shortened: as §1

[5] = biological target: T4, USP4 (UniProt Q13107)
T4 sequence (whole entry): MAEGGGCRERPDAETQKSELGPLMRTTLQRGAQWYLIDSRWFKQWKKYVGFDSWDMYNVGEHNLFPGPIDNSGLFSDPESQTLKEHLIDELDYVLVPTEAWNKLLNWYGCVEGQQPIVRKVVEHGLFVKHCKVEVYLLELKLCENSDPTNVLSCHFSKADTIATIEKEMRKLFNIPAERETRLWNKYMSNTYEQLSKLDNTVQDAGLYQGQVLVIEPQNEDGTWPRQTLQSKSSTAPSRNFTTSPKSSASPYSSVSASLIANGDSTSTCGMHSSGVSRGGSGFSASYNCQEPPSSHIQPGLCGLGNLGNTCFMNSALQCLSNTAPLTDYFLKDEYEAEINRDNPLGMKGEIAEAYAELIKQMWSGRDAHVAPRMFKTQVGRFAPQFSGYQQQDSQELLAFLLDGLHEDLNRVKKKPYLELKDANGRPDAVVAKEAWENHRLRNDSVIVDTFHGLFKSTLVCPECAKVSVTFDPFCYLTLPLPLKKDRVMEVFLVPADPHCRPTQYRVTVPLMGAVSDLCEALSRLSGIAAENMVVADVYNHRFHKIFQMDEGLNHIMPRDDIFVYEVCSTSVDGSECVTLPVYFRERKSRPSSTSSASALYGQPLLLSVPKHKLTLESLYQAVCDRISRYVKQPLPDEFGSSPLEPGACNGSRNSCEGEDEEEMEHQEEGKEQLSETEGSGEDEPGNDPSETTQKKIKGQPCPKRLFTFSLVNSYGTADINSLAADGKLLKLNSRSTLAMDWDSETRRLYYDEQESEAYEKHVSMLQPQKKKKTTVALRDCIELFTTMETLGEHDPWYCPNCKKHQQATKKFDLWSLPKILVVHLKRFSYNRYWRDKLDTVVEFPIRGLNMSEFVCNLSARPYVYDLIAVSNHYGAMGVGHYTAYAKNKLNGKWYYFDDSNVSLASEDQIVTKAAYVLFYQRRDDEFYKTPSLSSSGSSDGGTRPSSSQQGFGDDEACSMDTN
Procedure, shortened: as §1

Measured: log2 ratio of Biotin-Ahx-Ub-VS probe labelling

Sequence of USP34 (Q70CQ2 whole entry, the tested form may be a part): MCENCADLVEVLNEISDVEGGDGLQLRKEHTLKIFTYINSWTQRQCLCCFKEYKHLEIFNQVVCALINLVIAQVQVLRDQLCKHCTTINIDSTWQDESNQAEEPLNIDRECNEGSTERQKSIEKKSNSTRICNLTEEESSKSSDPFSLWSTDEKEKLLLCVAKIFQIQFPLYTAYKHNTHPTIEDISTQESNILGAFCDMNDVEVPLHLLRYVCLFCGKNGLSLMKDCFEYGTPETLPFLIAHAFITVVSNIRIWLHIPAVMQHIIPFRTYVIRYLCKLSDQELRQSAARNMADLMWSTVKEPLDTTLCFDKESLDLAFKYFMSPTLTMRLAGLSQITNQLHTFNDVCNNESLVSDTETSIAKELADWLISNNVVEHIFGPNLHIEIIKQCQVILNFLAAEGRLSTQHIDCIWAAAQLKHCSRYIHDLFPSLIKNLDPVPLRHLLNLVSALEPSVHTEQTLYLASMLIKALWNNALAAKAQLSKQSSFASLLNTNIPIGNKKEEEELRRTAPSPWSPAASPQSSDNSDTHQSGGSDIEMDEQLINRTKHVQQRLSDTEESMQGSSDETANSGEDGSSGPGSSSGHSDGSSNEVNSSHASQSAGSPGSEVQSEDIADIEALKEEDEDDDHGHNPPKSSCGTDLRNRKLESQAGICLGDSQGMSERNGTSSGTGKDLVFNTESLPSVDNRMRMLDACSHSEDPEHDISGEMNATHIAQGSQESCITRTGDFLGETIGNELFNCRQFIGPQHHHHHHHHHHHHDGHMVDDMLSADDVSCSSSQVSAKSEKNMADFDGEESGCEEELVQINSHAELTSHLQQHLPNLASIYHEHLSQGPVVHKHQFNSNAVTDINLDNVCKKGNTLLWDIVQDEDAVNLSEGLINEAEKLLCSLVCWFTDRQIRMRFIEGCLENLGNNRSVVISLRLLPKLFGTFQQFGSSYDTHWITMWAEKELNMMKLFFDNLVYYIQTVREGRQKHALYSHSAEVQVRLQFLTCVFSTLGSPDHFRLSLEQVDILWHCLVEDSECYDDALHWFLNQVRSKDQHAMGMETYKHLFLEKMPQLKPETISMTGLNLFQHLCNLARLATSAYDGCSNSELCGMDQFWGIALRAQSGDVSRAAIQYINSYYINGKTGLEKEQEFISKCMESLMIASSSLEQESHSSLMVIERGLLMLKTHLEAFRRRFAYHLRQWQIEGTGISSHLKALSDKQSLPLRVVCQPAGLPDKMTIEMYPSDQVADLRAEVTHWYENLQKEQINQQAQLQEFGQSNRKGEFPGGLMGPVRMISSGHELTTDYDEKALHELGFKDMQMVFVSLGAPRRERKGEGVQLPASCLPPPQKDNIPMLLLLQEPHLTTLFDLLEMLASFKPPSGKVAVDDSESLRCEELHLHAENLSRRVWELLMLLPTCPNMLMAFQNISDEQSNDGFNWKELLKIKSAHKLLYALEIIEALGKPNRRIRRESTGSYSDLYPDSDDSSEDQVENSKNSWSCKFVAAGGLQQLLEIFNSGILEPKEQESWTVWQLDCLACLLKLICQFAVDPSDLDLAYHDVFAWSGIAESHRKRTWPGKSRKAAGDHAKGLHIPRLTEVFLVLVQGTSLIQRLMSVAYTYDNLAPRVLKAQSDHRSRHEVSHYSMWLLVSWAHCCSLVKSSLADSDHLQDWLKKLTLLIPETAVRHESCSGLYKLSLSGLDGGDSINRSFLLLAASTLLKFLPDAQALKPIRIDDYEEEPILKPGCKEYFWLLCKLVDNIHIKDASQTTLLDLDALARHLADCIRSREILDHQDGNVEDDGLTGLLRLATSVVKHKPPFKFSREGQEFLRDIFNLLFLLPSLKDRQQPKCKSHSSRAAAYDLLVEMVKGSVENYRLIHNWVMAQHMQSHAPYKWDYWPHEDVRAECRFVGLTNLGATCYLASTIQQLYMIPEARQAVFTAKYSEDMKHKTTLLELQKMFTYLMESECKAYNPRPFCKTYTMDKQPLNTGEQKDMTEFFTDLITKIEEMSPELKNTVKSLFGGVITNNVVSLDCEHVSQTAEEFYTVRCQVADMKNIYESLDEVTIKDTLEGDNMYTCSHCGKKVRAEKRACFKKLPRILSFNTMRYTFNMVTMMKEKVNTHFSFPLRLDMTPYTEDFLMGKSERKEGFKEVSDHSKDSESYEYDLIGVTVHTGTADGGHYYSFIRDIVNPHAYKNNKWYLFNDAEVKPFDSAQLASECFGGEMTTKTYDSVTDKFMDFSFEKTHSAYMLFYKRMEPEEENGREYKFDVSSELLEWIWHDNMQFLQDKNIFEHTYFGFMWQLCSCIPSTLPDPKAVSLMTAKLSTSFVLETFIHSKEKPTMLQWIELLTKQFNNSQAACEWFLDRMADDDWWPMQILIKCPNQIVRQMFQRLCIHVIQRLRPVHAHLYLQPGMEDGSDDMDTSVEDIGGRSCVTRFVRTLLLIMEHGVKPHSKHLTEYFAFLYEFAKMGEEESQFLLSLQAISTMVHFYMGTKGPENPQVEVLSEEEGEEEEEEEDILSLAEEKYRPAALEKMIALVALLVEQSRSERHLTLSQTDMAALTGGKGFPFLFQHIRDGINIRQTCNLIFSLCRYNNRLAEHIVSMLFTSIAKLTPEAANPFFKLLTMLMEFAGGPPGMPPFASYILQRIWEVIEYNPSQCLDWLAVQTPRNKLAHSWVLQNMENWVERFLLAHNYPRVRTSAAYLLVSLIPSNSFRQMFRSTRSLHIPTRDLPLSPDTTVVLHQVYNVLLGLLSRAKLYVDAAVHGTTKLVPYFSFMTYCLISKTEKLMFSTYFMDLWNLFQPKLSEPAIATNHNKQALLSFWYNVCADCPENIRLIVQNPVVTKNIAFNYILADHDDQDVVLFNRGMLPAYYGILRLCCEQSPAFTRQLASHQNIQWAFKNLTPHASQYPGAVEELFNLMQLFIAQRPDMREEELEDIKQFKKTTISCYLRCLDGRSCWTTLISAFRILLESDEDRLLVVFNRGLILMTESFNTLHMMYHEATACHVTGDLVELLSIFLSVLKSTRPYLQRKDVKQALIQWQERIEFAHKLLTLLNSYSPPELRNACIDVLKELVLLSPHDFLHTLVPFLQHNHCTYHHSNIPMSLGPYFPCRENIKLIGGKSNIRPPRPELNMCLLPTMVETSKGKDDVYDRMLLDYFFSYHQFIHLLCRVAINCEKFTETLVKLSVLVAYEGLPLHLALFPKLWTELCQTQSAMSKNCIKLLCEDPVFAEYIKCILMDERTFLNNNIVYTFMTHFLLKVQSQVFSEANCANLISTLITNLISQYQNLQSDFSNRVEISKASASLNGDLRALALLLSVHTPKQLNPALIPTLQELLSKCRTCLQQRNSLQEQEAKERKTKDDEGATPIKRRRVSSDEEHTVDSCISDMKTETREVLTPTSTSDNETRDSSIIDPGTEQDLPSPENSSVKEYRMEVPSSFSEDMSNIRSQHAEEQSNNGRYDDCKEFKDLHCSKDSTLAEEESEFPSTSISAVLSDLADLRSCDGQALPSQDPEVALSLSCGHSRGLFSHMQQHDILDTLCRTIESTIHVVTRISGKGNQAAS

Cc1conc1C1CN(C(=O)CCl)C1
inactive: [1] -0.684 | [2] -0.258 | [3] -0.799 | [4] 0.247 | [5] -0.913
